Inconclusive results are not listed. A number with no mark means an inactive call. The source made the active and inactive calls. Calls follow the shape of the full dose curve.
% is scaled to controls: 0 for no effect and ±100 for the full control effect; potency is read from the fitted curve at half-maximal effect.

The assay in a line: qHTS assay for small molecule agonists of the p53 signaling pathway (AID 651631). Also: nearly all actives have a fitted effect of over 15% in size. Particulars: HCT-116 p53RE-bla reporter, beta-lactamase FRET ratio, 16 h; series mostly up to 73.3 µM; activation: at the top concentration. From the text:
U.S. Tox21 Program National Center for Advancing Translational Sciences [NCATS] NIH Chemical Genomics Center [NCGC] U.S. Environmental Protection Agency [EPA] National Institutes of Environmental Health Sciences [NIEHS] National Toxicology Program [NTP] U.S. Food and Drug Administration [FDA] Tox21 Assay Overview: p53, a tumor suppressor protein, is activated following cellular insult, including DNA damage and other cellular stresses. The activation of p53 regulates cell fate by inducing DNA repair, cell cycle arrest, apoptosis, or cellular senescence. The activation of p53, therefore, is a good indicator of DNA damage and other cellular stresses. The CellSensor p53RE-bla HCT-116 cell line (Invitrogen) contains a stably integrated beta-lactamase reporter gene under control of the p53 response elements. The activation of the reporter gene under culture conditions can be detected by fluorescence intensity. This cell line was used to screen the Tox21 compound library in a 1536-well plate format and to identify agonists that activate the p53 signaling pathway.
Tox21 Assay Protocol Summary: The p53RE-bla cells were dispensed at 4,000 cells/5 ul/well in 1536-well black wall/clear bottom plates using a Multidrop dispenser. After the assay plates were incubated at a 37 C/5% CO2 incubator for 5 hours, 23 nL of compounds dissolved in DMSO, positive controls or DMSO only was transferred to the assay plate by a pin tool. The plates were incubated at 37 C for 16 hours. After 1 uL of LiveBLAzerTM B/G FRET substrate was added using a Flying Reagent Dispenser, the plates were incubated at room temperature for 2 hours, and fluorescence intensity was measured by an Envision plate reader.
For orientation: In qHTS, concentration-response curves come from the screen itself.
As to `CCCCCCC1CCC(=O)O1` (stereo not given), the “activation” value was -2.12% [at 95.1 µM].
As for `CCC1C(=O)OCC1Cc1cncn1C` (stereo not given), the “activation” value is -2.92%.
Same read-out and setting: the result for `OCCCCCO` reads -1.33% [at 95.1 µM]; that for `O=C(O)CC(C(=O)O)S(=O)(=O)O` (stereo not given), -3.65%.
On the same count and under the same terms, the result for `C=CCCCCCCCCC(=O)OCC` reads -1.58%.
Still for that read-out and setting: the result for `CCCc1ncc(C[n+]2ccccc2C)c(N)n1` reads 5.65% [at 34.7 µM]; that for `COc1cc(C(=O)NCc2ccc(OCCN(C)C)cc2)cc(OC)c1OC`, -3.56% [at 34.7 µM].
As to `CCC(C)(CN(C)C)OC(=O)c1ccccc1` (stereo not given), the “activation” value is 1.17% [at 34.7 µM].
Same read-out and setting: to `Cc1ccnc(NS(=O)(=O)c2ccc(N)cc2)n1` belongs 2.94% [at 34.7 µM].
On the same count and under the same terms, the result for `CC(=O)C1CCCCC1=O` (stereo not given) reads -3.16%; that for `Cc1ccc(C(=O)Nc2ccc(S(=O)(=O)O)c3cc(S(=O)(=O)O)cc(S(=O)(=O)O)c23)cc1NC(=O)c1cccc(NC(=O)Nc2cccc(C(=O)Nc3cc(C(=O)Nc4ccc(S(=O)(=O)O)c5cc(S(=O)(=O)O)cc(S(=O)(=O)O)c45)ccc3C)c2)c1`, -1.71%; that for `C=CCOCC(O)CO` (stereo not given), -1.29%.
The same measure, in the same setting: the result for `c1ccc(Cc2ccccc2)cc1` reads 4.1%.
For the molecule `[O-][n+]1cccc(CO)c1`, the “activation” value is -3.73%.
Consider `CC[C@H]1OC(=O)[C@H](C)[C@@H](O[C@H]2C[C@@](C)(OC)[C@@H](O)[C@H](C)O2)[C@H](C)[C@@H](O[C@@H]2O[C@H](C)C[C@H](N(C)C)[C@H]2O)[C@](C)(OC)C[C@@H](C)C(=O)[C@H](C)[C@@H](O)[C@]1(C)O`, for which the Potency entry is “inactive”.
For `O=S(=O)(O)c1cccc2ccccc12`, the “activation” value was 1.18%.
For the molecule `CC(C)CC(C)(N)C#N` (stereo not given), the “activation” value is -1.7% [at 95.1 µM].
The same measure, in the same setting: the result for `CCCCOCCOC(=O)COc1cc(Cl)c(Cl)cc1Cl` reads -3.61%; that for `CCCc1nn(C)c2c(=O)[nH]c(-c3cc(S(=O)(=O)N4CCN(C)CC4)ccc3OCC)nc12`, -2.88%.
For the molecule `CN1CC(=O)N/C1=N/C(=O)Nc1cccc(Cl)c1`, the Potency entry was “inactive”.
`Cc1ccc(C(=O)c2ccc(CC(=O)O)n2C)cc1`: the “activation” value was 1.65% [at 34.7 µM].
As for `CC(C)=CCC/C(C)=C/C#N`, the “activation” value was -3.11% [at 95.1 µM].
For the molecule `CN(C)[C@@H]1C(=O)C(C(=O)NCN2CCCC2)=C(O)[C@@]2(O)C(=O)C3=C(O)c4c(O)cccc4[C@@](C)(O)C3C[C@@H]12` (stereo not given in full), the Potency entry was “inactive”.
On to `CCNS(=O)(=O)c1ccc(C)cc1`, for which the “activation” value is -3.98% [at 95.1 µM].
As to `CCC(C)(CCCC(C)C)OC(C)=O` (stereo not given), the “activation” value was -0.98%.
Regarding `O=C(CO)[C@@H](O)[C@H](O)[C@H](O)CO`, the Potency entry was “inactive”.
For the molecule `CC(=O)N[C@H]1[C@H]([C@H](O)[C@H](O)CO)OC(C(=O)O)=C[C@@H]1N=C(N)N`, the “activation” value was -4.42%.
For the molecule `Nc1ccn([C@@H]2O[C@H](CO)[C@@H](O)C2(F)F)c(=O)n1`, the Potency was 106 nM (active).
On to `CO/N=C(\C(=O)N[C@@H]1C(=O)N2C(C(=O)O)=C(CSc3nc(=O)c(O)nn3C)CS[C@H]12)c1csc(N)n1`, for which the “activation” value is -2.56%.
On the same count and under the same terms, to `CCOC(=O)c1cnc2c(cnn2CC)c1NN=C(C)C` belongs 5.48%; to `CC(C#N)(CCC(=O)O)N=NC(C)(C#N)CCC(=O)O` (stereo not given), 2.73%.
Same read-out and setting: to `CCOC(=O)c1ccccc1` belongs 2.55%.
`CO[Si](C)(OC)c1ccccc1`: the “activation” value is 4.39%.
For `C=C[Si](OC(C)=O)(OC(C)=O)OC(C)=O`, the “activation” value is -2.2%.
Consider `CC(C)COC(=O)c1ccc(N)cc1`, for which the “activation” value was -4.21%.
As to `C=C(C)C(=O)OCCOCCOCCOCCOC(=O)C(=C)C`, the “activation” value was -1.5%.
Still for that read-out and setting: to `CC(=O)Nc1ccc(OCC(O)CNC(C)C)cc1` (stereo not given) belongs -3.07%; to `C=CC(=O)OCCCl`, -4.22% [at 95.1 µM]; to `COc1cc(-c2ccc(=O)[nH]n2)ccc1OC(F)F`, -3.61%.
For the molecule `CC1(C)OC[C@@H](COC(=O)CCc2ccc(OC[C@@H](O)CNCCNC(=O)N3CCOCC3)cc2)O1`, the “activation” value was -2.16%.

The values are drawn from PubChem BioAssay (Tox21).
